Data as given in PubChem BioAssay AID686978 (National Center for Advancing Translational Sciences (NCATS), 2013).
Among all 420,000 compounds or so, about 64,000 (15%) were called active. About 27% were inconclusive and are not listed. Only a sample is shown. Unmarked numbers belong to inactive results. Calls come from the whole dose curve; as a rule, active = well fitted inhibition curve with a large enough effect; inconclusive = small, poorly fitted or top-dose-only effect; inactive = flat fitted curve, though single readings scatter.

assay: qHTS for Inhibitors of human tyrosyl-DNA phosphodiesterase 1 (TDP1): qHTS in cells in absence of CPT; conditions: DT40 Tdp1-/- hTDP1 cells, no CPT, ATP luminescence, 48 h; activity change, negative = growth inhibition: at 46.2 µM (top of the series); note: nearly all actives have a fitted effect of over 55% in size
Procedure, shortened: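 Growth of hTDP1-complemented DT40 Tdp1-knockout cells is measured by ATP luminescence after at least 48 hr compound exposure at 37 °C, with DMSO substituting for the 20 nM CPT used in the parallel screen.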
% is set by controls: 0 for no effect and ±100 for the full control effect; potency is the fitted concentration of half-maximal effect.

Row | SMILES | activity change, negative = growth inhibition [%] | Potency
1 | COc1cccc2c1OCC1COc3c(c(=O)n(C)c(=O)n3C)C21 (configuration not stated) | 2.66 | 
2 | CC1=C(N2CCN(c3ncccn3)CC2)CCC1=O | 9.41 | 
3 | CCOc1cc(CNCc2ccccn2)ccc1OCC(=O)NC(C)(C)C | -73.4 | 
4 | CCOc1ccc(N(CC)S(=O)(=O)N2CCCC(C(=O)Nc3ccc(C(C)=O)cc3)C2)cc1 (configuration not stated) |  | 23.1 µM (active)
5 | COC(=O)c1ccc(NC(=O)CSc2nnc(-c3ccncc3)n2C)cc1 | -0.574 | 
6 | O=C(c1ccc(NS(=O)(=O)c2ccc3[nH]c(=O)[nH]c3c2)cc1)N1CCCCC1 | -0.463 | 
7 | Cc1cc(C)cc(Oc2c(C(F)(F)F)oc3cc(OCC(=O)O)ccc3c2=O)c1 | -19 | 
8 | O=C1c2ccccc2S(=O)(=O)N1Cc1c(F)cccc1Cl | -21.6 | 
9 | O=C(CNC(=O)c1ccco1)NNC(=O)c1ccc(Br)cc1 | 17.5 | 
10 | COCCCn1c(SCc2cccc(OC)c2)nc2cc(OC)c(OC)cc2c1=N |  | 16.4 µM (active)
11 | COC(=O)c1cccc([N+](=O)[O-])c1CS(=O)(=O)c1ccc(C)cc1 | 0.149 | 
12 | CCn1cc(C(=O)NCc2ccc(C)cc2)c(=O)c2cc(S(=O)(=O)N3CCc4ccccc4C3)ccc21 |  | 11.6 µM (active)
13 | CCCCCC(=O)Nc1ccc(-c2cn3cccnc3n2)cc1 | -3.49 | 
14 | O=C(CSc1nnc(-c2cccnc2)n1Cc1ccco1)c1ccc(Cl)cc1 |  | 25.9 µM (active)
15 | Cc1ccnc(SCCn2c(Br)nc3c2c(=O)[nH]c(=O)n3C)n1 | -6.34 | 
16 | Cc1ccc(-c2nn(-c3ccccc3)cc2CN(Cc2ccccc2)C(=O)CCC(=O)O)o1 | -5.97 | 
17 | COc1cc(C2C(C(=O)OCCC#N)=C(C)NC3=C2S(=O)(=O)c2ccccc23)cc(OC)c1OC (configuration not stated) | 18.7 | 
18 | CCc1cc(=O)oc2cc(OCC(=O)N3CCCc4ccccc43)ccc12 | -0.399 | 
19 | Cc1cc(-n2cnc(-c3cn(C)nc3C)n2)no1 | -0.924 | 
20 | O=C(NCc1cccs1)C(=O)NCC1OCCCN1S(=O)(=O)c1ccc(F)cc1 (configuration not stated) | -6.86 | 
21 | COc1cc(OC)cc(C(=O)NCC(=O)OCc2csc(-c3ccccc3)n2)c1 |  | 23.1 µM (active)
22 | CCC(CC)c1nnc(NC(=O)/C=C/c2ccco2)s1 | -3.52 | 
23 | CCOC(=O)c1ccc(N2C(=O)CC(N3CCN(C(=O)c4ccccc4)CC3)C2=O)cc1 (configuration not stated) | 18.9 | 
24 | CO[C@H]1[C@@H]2C=CO[C@@H](O[C@H]3O[C@@H](CO)[C@H](O)[C@@H](O)[C@@H]3O)[C@@H]2[C@@]2(CO)O[C@@H]12 | -8.69 | 
25 | O=C(Cn1ccc2cc(S(=O)(=O)N3CCCC3)ccc21)NCc1ccccc1 |  | 9.2 µM (active)
26 | COc1cccc(C(=O)N2CCC(n3nccc3NC(=O)C3CCOC3)CC2)c1 (configuration not stated) | 3.75 | 

Row | SMILES | activity change, negative = growth inhibition [%] | Potency
27 | COc1cc(CNC(=O)c2cc3n(n2)CCCN(Cc2cccc(F)c2)C3=O)cc(OC)c1OC |  | 20.6 µM (active)
28 | CCOC(=O)CC1C(=O)NCCN1C(=O)COc1ccc(Br)cc1C (configuration not stated) | -1.36 | 
29 | Cc1[nH]c(N)nc(=S)c1CCCNc1ccccc1 |  | 16.4 µM (active)
30 | O=C(O)c1cccc(S(=O)(=O)N2CC=C(c3ccccc3)CC2)c1 | 5.52 | 
31 | Cc1ccsc1CN(C(=O)c1oc2ccc(Br)cc2c1C)C1CCS(=O)(=O)C1 (configuration not stated) |  | 6.51 µM (active)
32 | CSc1nc(C)cc(SC(C(C)=O)C(=O)Nc2ccccc2)n1 (configuration not stated) | -1.76 | 
33 | CCOc1ccc(OCCSc2nc3ccccc3n2CC(=O)O)cc1 | -18.2 | 
34 | O=C(CCc1nnc2ccc(NCc3ccccc3Cl)nn12)NCC1CCN(C2CCCC2)C1 (configuration not stated) | -15.2 | 
35 | C#CC(C)(CC)NC(=O)Cn1nnc(-c2ccc(OCc3c(F)cccc3Cl)cc2)n1 (configuration not stated) |  | 18.4 µM (active)
36 | O=C(CCCCCN1C(=O)c2cccc3cccc(c23)C1=O)NCc1ccco1 | -20.4 | 
37 | O=C(CSc1nnc2scc(-c3ccc(F)cc3)n12)NCc1ccco1 | -2.24 | 
38 | CC(C)C(c1nnnn1Cc1ccccc1)N1CCC(C(N)=O)CC1 (configuration not stated) | 6.13 | 
39 | COc1cccc(-c2nc(CS(=O)(=O)CC(=O)N3CCN(c4cc(C)ccc4C)CC3)c(C)o2)c1 |  | 3.66 µM (active)
40 | O=C(Nc1ccc(OC(F)(F)F)cc1)c1cc2c(=O)n3ccccc3nc2s1 | -10.7 | 
41 | Cc1csc(NC(=O)c2ccc(C)s2)n1 | -3.86 | 
42 | O=C(c1cn(CC2CCCN(Cc3cc4ccccc4s3)C2)nn1)N1CCCC1 (configuration not stated) | -9.65 | 
43 | Cc1cc(OCC(=O)Nc2c(C)n(C)n(-c3ccccc3)c2=O)ccc1[N+](=O)[O-] | 1.98 | 
44 | C=CCn1c(CNC(=O)c2ccco2)nnc1SCC(=O)c1ccc(OC)cc1 | -17.9 | 
45 | Cc1ccn2c(Nc3ccc4c(c3)OCCO4)c(-c3ccc(C)s3)nc2c1 | -9.21 | 
46 | CN1CCN(Cc2nc3cc(NC(=O)COc4ccc([N+](=O)[O-])cc4)ccc3n2C)CC1 | 17.7 | 
47 | Cc1ccc(C(=O)N/C(=C\c2ccco2)C(=O)N2CCSCC2)cc1C | 2.18 | 
48 | CCN(CC)CCNC(=O)Cn1cnc2sc(C)c(S(=O)(=O)N3CCOCC3)c2c1=O | -4.5 | 
49 | Cc1ccc2nc(COc3cccc(NC(=O)Nc4ccc(C)c(Cl)c4)c3)cc(=O)n2c1 | -20.4 | 
50 | N#Cc1c(-c2ccccc2)cc(-c2ccccc2)nc1SCC(=O)O | 10.7 | 
51 | O=C(CCN1CCCO1)N1CCCC(N2CCN(c3cccc(C(F)(F)F)c3)CC2)C1 (configuration not stated) | 1.53 | 
52 | Cc1cc(C(=O)Nc2c(C)n(C)n(-c3ccccc3)c2=O)cs1 | -6.58 | 
